# High-throughput results as filed in PubChem.
# Only some compounds are listed: those with a hit (about 7.4% of all), similar ones and a draw of the others.
# FLuc modulator = counter-screen for miR-21 project: firefly luciferase inhibitors or activators | P08659 | purified FLuc, Km substrates, luminescence inhibition | Potency, µM (top dose mostly 57.5 µM), for inactives: at the highest dose activity change, negative = inhibition, most hits filed as inhibitors | 360,000 compounds, 6.9% hits;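 also: plate controls were vehicle for no effect and reference inhibitor for full effect; nearly all actives have a fitted effect of over 55% in size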
# Target sequence (P08659 whole entry, looked up): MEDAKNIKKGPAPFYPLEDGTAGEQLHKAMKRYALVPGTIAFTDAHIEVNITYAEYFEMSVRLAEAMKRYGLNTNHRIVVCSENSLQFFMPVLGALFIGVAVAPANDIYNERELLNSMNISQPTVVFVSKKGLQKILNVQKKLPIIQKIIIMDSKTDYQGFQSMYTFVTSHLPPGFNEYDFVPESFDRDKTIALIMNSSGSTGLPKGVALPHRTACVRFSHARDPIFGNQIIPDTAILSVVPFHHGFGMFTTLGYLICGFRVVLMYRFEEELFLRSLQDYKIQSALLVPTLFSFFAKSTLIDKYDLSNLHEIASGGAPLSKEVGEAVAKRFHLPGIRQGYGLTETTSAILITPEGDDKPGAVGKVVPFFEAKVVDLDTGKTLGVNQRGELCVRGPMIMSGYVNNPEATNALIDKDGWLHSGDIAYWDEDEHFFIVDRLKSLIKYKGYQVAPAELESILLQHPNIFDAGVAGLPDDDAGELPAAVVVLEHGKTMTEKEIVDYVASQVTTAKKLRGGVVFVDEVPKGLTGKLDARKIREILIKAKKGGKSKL
#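 Purified P. pyralis luciferase, 10 nM final, with Km-level 10 uM D-luciferin and 10 uM ATP in 50 mM Tris acetate pH 7.5, 10 mM Mg acetate, 0.01% Tween-20, 0.05% BSA; 6-point qHTS titration about 60 µM downward; luminescence read.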
# SMN2 splice up = increases expression of the SMN2 splice variant; HEK293 SMN2-luciferase splicing reporter, luminescence, 30-36 h; Potency, µM (doses to about 46.1 µM), inactives show at the highest dose activity change, positive = activation, most hits filed as activators; 210,000 compounds, 2.8% hits; AID 1458; also: % of control where 0% means no effect; nearly all actives have a fitted effect of over 55% in size
#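 qHTS luciferase splicing reporter: luminescence rises when SMN2 exon 7 is included in transfected HEK293 cells. Compound exposure lasted 30-36 h at 37C, with 4.5 mM final sodium butyrate as control, followed by a ONE-Glo read.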
# ELG1 genotoxic = inducers of genotoxicity in HEK293T ELG1-luciferase cells. 330,000 compounds, 1.3% hits. Potency, µM (titrated, usually from 46 µM), without a hit: top-dose activity change, positive = activation, hits mostly activators. HEK293T ELG1-luciferase reporter, luminescence, 16 h. AID 504466; also: % of control where 0% means no effect; nearly all actives have a fitted effect of over 60% in size
#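 HEK293T cells expressing luciferase-tagged ELG1 were exposed to compound or DMSO vehicle for 16 hr at 37 °C and 5% CO2. Luciferase activity was then measured with ONE-Glo after 30 min at room temperature.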
# NPC1 prom act = activates the NPC1 promoter. 320,000 compounds, 2.4% hits. Huh7 NPC1 promoter luciferase reporter, 24 h. Potency, µM (highest dose often 9.22 µM), without a hit: at the highest dose activation, usual class: activators; also: % of control where 0% means no effect; nearly all actives have a fitted effect of over 60% in size
#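 Stably transfected Huh7 (NPC1 promoter→luciferase), 1500 cells/well in Opti-MEM + 10% FBS, 2 h settle, then compound 24 h at 37 °C. Luminescence after 10 min with Amplite reagent.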
# Rab9 promoter act = activates the Rab9 promoter; Potency, µM (series often up to 9.22 µM), for the others: at the highest dose activation, negative = inhibition, actives largely listed as activators; 320,000 compounds, 2.8% hits; Huh7 Rab9 promoter-luciferase reporter, luminescence, 24 h; also: % of control where 0% means no effect; nearly all actives have a fitted effect of over 60% in size
#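 Rab9 promoter-driven luciferase in stably transfected Huh7 cells; 1500 cells/well rested 2 h, exposed to compound in DMSO for 24 h at 37 °C, 5% CO2. Luminescence read 10 min after adding luciferase reagent at ambient temperature.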
# Active calls of the source: *; ? = inconclusive; · = no result shown; [ ] = another dose, or the depositor's remark. Calls follow the shape of the dose curve; as a rule, active = well fitted curve in the direction sought with a large enough effect; inconclusive = small, poorly fitted or top-dose-only effect, or another doubt; inactive = no such curve, though single readings can be large; an effect the other way counts as inactive or inconclusive. Potency is read from the fitted curve at half-maximal effect.
SMILES,FLuc modulator,SMN2 splice up,ELG1 genotoxic,NPC1 prom act,Rab9 promoter act
O=C(O)c1ccc(N=Nc2c(-c3ccccc3)[nH]oc2=O)cc1,11µM*,·,17%,?,?
Cc1ccc(NC(=O)Nc2ccc3nc(N4CCN(C)CC4)cc(C)c3c2)cc1C,-15%,·,·,·,·
Cc1cc(N2CCOCC2)nc2ccc(NC(=O)CCC(=O)N3CCN(c4ccccc4)CC3)cc12,12µM*,·,9%,?,30%
CCOc1ccc(-c2ccc(SCc3ccccn3)nn2)cc1,13µM*,16%,-7%,?,?
Nc1nc2ccc([N+](=O)[O-])cc2[nH]1,0%,·,-11%,-4%,-1%
CCOc1ccc(-c2cnc(NCc3cccc(Cl)c3)n2C)cc1,-2%,-9%,·,·,·
C/C(=N/NC(=O)c1cc(C(C)C)[nH]n1)c1cccs1,5.4µM*,11µM*,?,0.4µM*,0.5µM*
Clc1ccc2oc(-c3cccnc3)nc2c1,15µM*,-2%,9%,?,?
O=C(O)COc1ccc(/C=C/c2nc3ccc([N+](=O)[O-])cc3s2)cc1,4.8µM*,·,3%,7%,4%
O=C(O)COc1ccc2c(c1)O/C(=C\c1cccs1)C2=O,1.9µM*,·,1%,-5%,-1%
Cc1ccc(CNc2nc3nc(C)c(Cl)c(C)n3n2)cc1,·,15%,·,·,·
CCCOc1ccc(-c2nnn(CC(=O)N3CCCC(C)C3)n2)cc1 (stereo not given),15µM*,·,0%,-2%,-2%
COc1cc(/C=C2/C(=O)NN(c3ccc(Cl)cc3)C2=O)cc(Br)c1O,27µM*,·,-4%,1%,0%
N#Cc1ccccc1N=Cc1ccc(Br)cc1,1.5µM*,-2%,3%,0%,0%
COc1cccc(NC(=O)Cn2cc(C(=O)C3CCCCC3)c3ccccc32)c1,5%,-10%,·,·,·
COc1ccccc1C(CNC(=O)C1COc2ccccc2O1)N1CCCC1 (stereo not given),-9%,·,0%,-11%,-4%
O=C(CSc1ncn(-c2ccccc2)n1)Nc1nc2c(s1)CCCC2,-24%,?,?,2%,-9%
O=C(CSC(=S)N1CCSCC1)c1ccccc1,4.3µM*,13µM*,?,1.3µM*,1.3µM*
CCN(c1ccccc1)S(=O)(=O)c1ccc2c(c1)N(C(C)=O)CCS2,1%,·,-2%,-6%,-4%
O=C(CNC(=O)c1cccs1)c1ccc(F)cc1,4.8µM*,6.3µM*,?,0.5µM*,0.56µM*
Cc1ccc2c(c1)C1CN(C)CCC1N2Sc1ccccc1[N+](=O)[O-] (stereo not given),4%,·,-2%,-1%,4%
COC(=O)c1ccccc1NC(=O)COC(=O)[C@H](C)NC(N)=O,3%,·,0%,2%,3%
CC(=O)N1CCC2(CCN(Cc3ccc(C#N)cc3)CC2)CC1,·,15%,·,·,·
CC(C)(C)C1CCC(OC(=O)CN2CCCCC2)CC1 (stereo not given),19µM*,·,10%,21%,15%
CC#CC(=O)N1CCC(n2nccc2NC(=O)c2ccc3c(c2)OCO3)CC1,3%,·,17%,-7%,20%
SMILES,FLuc modulator,SMN2 splice up,ELG1 genotoxic,NPC1 prom act,Rab9 promoter act
O=C(NCCc1c[nH]c2ccccc12)/C(=C\c1ccco1)NC(=O)c1ccco1,4%,-7%,2%,-2%,-4%
N#Cc1c(/N=C/c2cccs2)sc2c1CCCCC2,0.38µM*,-24%,0.52µM*,3.5µM*,2µM*
CCOC(=O)c1ccc(N2C(=O)c3n[nH]c(C)c3C2c2ccc(OCC)cc2)cc1 (stereo not given),6%,-8%,·,·,·
Cn1c(=NC(=O)COc2ccccc2)sc2ccccc21,13µM*,13µM*,0%,3.5µM*,2µM*
COc1ccccc1NC(=S)N1CCCCCC1,3%,·,-1%,2%,-1%
O=C(Nc1ccccc1)Nc1ccc2c(c1)CCC2,2.7µM*,·,?,2.5µM*,3.5µM*
COc1ccc(CC(=O)NCc2nc3cccnc3n2Cc2ccc(F)cc2)cc1OC,1%,·,·,·,·
CCOC(=O)c1cnn(-c2ccc(C(F)(F)F)cn2)c1N,11µM*,?,?,?,?
Cc1cccc(NC(=S)NNC(=O)c2ccccc2Br)c1,?,13µM*,9%,22%,3.2µM*
Cc1ccc(NC(=O)c2ccc(S(=O)(=O)N3CCCCCC3)cc2)nc1,?,·,-3%,3%,8%
Cc1cc(C(=O)NNS(=O)(=O)c2cc(C(=O)O)ccc2Cl)c(C)n1-c1ccccc1,24µM*,·,0%,-2%,-7%
